# Test results reported in PubChem BioAssay (EPA / NIEHS).
# Results filed as inconclusive are left out. The source made the active and inactive calls. Rule for the calls, unless noted: active = hit-call score of the fitted dose curve at least 0.9, where 1 is the maximum; inactive = score below 0.9.
# Test: CCTE_Simmons_MITO_inhib_resp_rate: CCTE's HepG2 Seahorse XF Respirometric Screening Assay at Inhibited Respiratory State [full ETC block], Simmons Lab (AID 2284006)
# Details: actives raise or lower the signal
# Procedure, shortened: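 This endpoint is the respiration rate remaining after rotenone/antimycin A block, in HepG2 cells on a Seahorse XF96. Chemicals spanned 125 nM–100 uM final, in three biological replicates. OCR was read every 6 minutes for 72 minutes and compared with DMSO vehicle.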
row,SMILES,outcome
1,O=C(O)C1(c2ccc3c(c2)OC[C@H](Cc2ccc(-c4ccccc4)cc2)[C@H]3O)CCCC1,inactive
2,Oc1cc(Cl)c(Cl)cc1Cl,inactive
3,Oc1c(Cl)cc(Cl)cc1Cl,inactive

# Test: CCTE_Simmons_MITO_viability: CellTiter-Glo Viability Assessment for CCTE's HepG2 Seahorse XF Respirometric Screening Assay [post-hoc], Simmons Lab (AID 2284007; active = hit-call score of the fitted dose curve at least 0.9, where 1 is the maximum)
# Details: not given
# Procedure, shortened: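 Luciferase-coupled ATP read-out after the Seahorse run: HepG2 cells treated 90 minutes with test chemical, 7-point series of 125 nM–100 uM final, in triplicate biological runs. Vehicle DMSO; dichlone as positive control over 8 concentrations.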
row,SMILES,outcome
1,O=C(O)C1(c2ccc3c(c2)OC[C@H](Cc2ccc(-c4ccccc4)cc2)[C@H]3O)CCCC1,inactive
2,Oc1cc(Cl)c(Cl)cc1Cl,inactive
3,Oc1c(Cl)cc(Cl)cc1Cl,inactive

# Test: CCTE_Shafer_MEA_acute_spike_number: CCTE's Neural Acute Assay for Total Number of Spikes, Shafer Lab (AID 2284008);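 for AC50: curve fitted for decrease in spike count so AC50 reflects inhibitors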
# Details: not given
# Procedure, shortened: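 Rat cortical cultures, DIV 13/15, 37 C. 40 min baseline rec, cpd 0.03-40 uM, 40 min post-dose rec. Band-pass 300-5000 Hz, spike threshold 8x rms; % change in spike count per well, DMSO neg ctrl, loss-of-signal fit.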
SMILES,outcome,AC50
OCCCCO,inactive,
N#Cc1cccnc1,inactive,
Cc1ccccc1OP(=O)(Oc1ccccc1C)Oc1ccccc1C,,25.4 µM (active)
CCCCOC(=O)COC(=O)c1ccccc1C(=O)OCCCC,,0.0196 µM (active)
Cc1cc(C(F)(C(F)(F)F)C(F)(F)F)ccc1NC(=O)c1cccc(I)c1C(=O)NC(C)(C)CS(C)(=O)=O,,1.68 µM (active)
CN(C)C(=S)S,inactive,
Oc1ccc(Cc2ccc(O)cc2)cc1,,0.00454 µM (active)
CC1(C)[C@H](C(=O)O[C@H](C#N)c2cccc(Oc3ccccc3)c2)[C@@H]1/C=C(\Cl)C(F)(F)F,,1.18 µM (active)
CS(=O)(=O)c1ccc(C(=O)C2C(=O)CCCC2=O)c(Cl)c1COCC(F)(F)F,inactive,
Oc1cc(Cl)c(Cl)cc1Cl,,36.3 µM (active)
O=C(Cc1ccccc1)OCCc1ccccc1,,0.003 µM (active)
CC(C)(C)c1ccccc1O,,4.82 µM (active)
Clc1cccc(Cl)c1Cl,inactive,
CCCCCCCCCCCCc1cccc(S(=O)(=O)O)c1,inactive,
CC(C)[C@@H](Nc1ccc(C(F)(F)F)cc1Cl)C(=O)OC(C#N)c1cccc(Oc2ccccc2)c1 (stereo not given in full),,0.936 µM (active)

# Test: CCTE_Harrill_HTTr_Viability_MCF7: CCTE's 6-hour Cell Viability Assessment for the High-Throughput Transcriptomics (HTTr) Platform, in MCF-7 cells cultured in DMEM + 10% fetal bovine serum, Harrill Lab (AID 2284010)
# Details: not given
# Procedure, shortened: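 Propidium iodide exclusion, imaged by high-content analysis, gauged viability after a six-hour exposure across eight concentrations. Cells were MCF-7 grown in DMEM with 10% fetal bovine serum; fits run in both directions against DMSO.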
row,SMILES,outcome
1,O=C(O)C1(c2ccc3c(c2)OC[C@H](Cc2ccc(-c4ccccc4)cc2)[C@H]3O)CCCC1,inactive
2,OCCCCO,inactive
3,N#Cc1cccnc1,inactive
4,Clc1cnc(Oc2ccc(Oc3ncc(Cl)cc3Cl)cc2)c(Cl)c1,inactive
5,COCCl,inactive
6,COc1ccccc1N,inactive
7,CC(C)(C)c1ccc(CCOc2ncnc3ccccc23)cc1,inactive
8,COc1nn(C(=O)NS(=O)(=O)c2ccccc2OC(F)(F)F)c(=O)n1C,inactive
9,C[C@@H]1O[C@@H](O[C@H]2C[C@@H](O)[C@]3(CO)[C@H]4[C@H](O)C[C@]5(C)[C@@H](C6=CC(=O)OC6)CC[C@]5(O)[C@@H]4CC[C@]3(O)C2)[C@H](O)[C@H](O)[C@H]1O,inactive
10,CCOC(=O)OC1=C(c2cc(C)ccc2C)C(=O)NC12CCC(OC)CC2 (stereo not given),inactive
11,CCCCOC(=O)COC(=O)c1ccccc1C(=O)OCCCC,inactive
12,CCOP(=O)(OCC)OC(=CCl)c1ccc(Cl)cc1Cl,inactive
13,Cc1cc(C(F)(C(F)(F)F)C(F)(F)F)ccc1NC(=O)c1cccc(I)c1C(=O)NC(C)(C)CS(C)(=O)=O,inactive
14,CC(O)(CS(=O)(=O)c1ccc(F)cc1)C(=O)Nc1ccc(C#N)c(C(F)(F)F)c1 (stereo not given),inactive
15,CN(C)C(=S)S,inactive
16,Oc1ccc(Cc2ccc(O)cc2)cc1,inactive
17,CC1(C)[C@H](C(=O)O[C@H](C#N)c2cccc(Oc3ccccc3)c2)[C@@H]1/C=C(\Cl)C(F)(F)F,inactive

row,SMILES,outcome
1,CS(=O)(=O)c1ccc(C(=O)C2C(=O)CCCC2=O)c(Cl)c1COCC(F)(F)F,inactive
2,Oc1cc(Cl)c(Cl)cc1Cl,inactive
3,CCOP(=S)(OCC)Oc1ccc(Cl)cc1Cl,inactive
4,C[C@H]1C(=O)O[C@@H]2CCN3CC=C(COC(=O)[C@](C)(O)[C@]1(C)O)[C@H]23,inactive
5,OCC(c1ccc(Cl)cc1)c1ccc(Cl)cc1,inactive
6,O=C(Cc1ccccc1)OCCc1ccccc1,inactive
7,Brc1c(Br)c(Br)c(Oc2c(Br)c(Br)c(Br)c(Br)c2Br)c(Br)c1Br,inactive
8,CC(C)(C)c1ccccc1O,inactive
9,Clc1cccc(Cl)c1Cl,inactive
10,Oc1c(Cl)cc(Cl)cc1Cl,inactive
11,OCCN(CCO)CCO,inactive
12,CCCSP(=S)(OCC)Oc1ccc(Cl)cc1Cl (stereo not given),inactive
13,O=NN1CCCCCC1,inactive
14,Nc1nc(N)nc(Cl)n1,inactive
15,CCCCCCCCCCCCc1cccc(S(=O)(=O)O)c1,inactive
16,CC(C)[C@@H](Nc1ccc(C(F)(F)F)cc1Cl)C(=O)OC(C#N)c1cccc(Oc2ccccc2)c1 (stereo not given in full),inactive
17,O=C(N[C@H]1CN2CCC1CC2)c1ccc2c(c1)OCCO2,inactive
